Results reported in ChEMBL document CHEMBL3988442, “University of Dundee, Small-Polar-MMV Screening Library” (2021).

target: Shiga toxin 2 (Escherichia coli O157:H7) (UniProt P09385+P09386); experiment: E. coli 0.157:H7 Shiga Toxin SOP - stx2 screening assay; format: functional; parameters: scale not given: direction of the effect not stated beside the values; settings: 30 µM

Structure (SMILES) | Percent Effect
CN(C)C(=O)c1cnc2n1CCN(Cc1ccccc1)C2 | -28%
CS(=O)(=O)NC[C@]12COC[C@H]1CN(C(=O)Cc1ccccc1F)C2 | -11.5%
O=C(NCCCn1cncn1)NCC(c1ccco1)N1CCCCC1 (stereo not given) | 18.2%
Fc1ccc(OCc2noc(CN3CCc4cncnc4C3)n2)cc1 | -1.88%
Cc1nn(CC(=O)N2CCN(c3ccccc3F)CC2)c(C)c1Cl | -39.1%
COCc1nc(CNC2CCSCC2)no1 | 9.42%
CCCNC(=O)NC(=O)CN(CC(C)O)c1ccccc1 (stereo not given) | 20.6%
Cn1cc2c(n1)C(CNC(=O)Cc1ccsc1)OCC2 (stereo not given) | -23.6%
N#CCSCCCN1CCN(C(=O)c2ccc(Cl)cc2)CC1 | -35.2%
CSc1ccccc1CN1CCCn2nc(CNC(=O)N(C)C)cc2C1 | -34.2%
CC(O)CNC(=O)NCc1ccc(N2CCNC(=O)C2)cc1 (stereo not given) | -86.8%
CC(C)Oc1ccc(CNC(=O)CC(F)(F)F)cc1F | 33.4%
CCN1CCN(C2CCN(Cc3noc(C)n3)CC2)C1=O | -25.5%
CCNC(c1cccnc1)c1cc(C)cc(C)c1 (stereo not given) | -3.23%
Cc1n[nH]c(C2CN(C(=O)CCc3ccsc3)CCO2)n1 (stereo not given) | -2.19%
COCC1CN(C(=O)c2ccoc2C)Cc2nccn2C1 (stereo not given) | -11.3%
Cc1cnn(CC2CN(CC(=O)N3CCc4ccccc43)CCO2)c1 (stereo not given) | -15.5%
CCc1nc(CN(C)C2CCN(CCn3cc(C#N)cn3)C2)no1 (stereo not given) | 9.46%
Cc1nn2cccnc2c1C(=O)N1CCCC(Nc2ccccc2)C1 (stereo not given) | 8.26%
CC1=Nc2c(c(=O)[nH]n2C(C)C)C(c2ccc(F)c(F)c2)S1 (stereo not given) | 22.2%

Structure (SMILES) | Percent Effect
CCC(C)(NCC(=O)N(c1ccccc1)C(C)C)c1nc(C)cs1 (stereo not given) | -25.8%
CCN1CCC(CNC(=O)NCc2cc(-c3ccc(C)cc3)no2)C1 (stereo not given) | -44.9%
Cc1nc(C)n(CC2CCCN2CCc2cccs2)n1 (stereo not given) | -28.6%
COCCCNC(=O)NCc1ccc(C)cc1 | -59.7%
COCC(=O)N1CCCC1c1ccnc(Nc2cnccn2)n1 (stereo not given) | 1.15%
CN(C)c1ccc(C(=O)N2CCN(C(=O)N3CCCCC3)CC2)nn1 | -35%
Cc1ccc(NC2CCN(C(=O)Cc3cccc(F)c3)CC2)nn1 | 11.3%
CN(Cc1ccc(OC(F)F)cc1)C(=O)CS(=O)(=O)c1ccc(Cl)cc1 | 15%
CC(NC(=O)NCCCN(C)S(C)(=O)=O)c1ccncc1 (stereo not given) | -9.54%
CC1CCN(C(=O)CN(Cc2ccco2)C2CC2)CC1 | -5.22%
COc1ccccc1NC(=O)NCC(O)(c1ccccc1)C1CC1 (stereo not given) | -12.2%
CCC(=O)NCCc1cc(N2CCN(C(C)=O)CC2)nc(C2CC2)n1 | -2.36%
Cc1cnn(CC2CCCN2C(=O)c2cccc(-n3cnnn3)c2)c1 (stereo not given) | 9.64%
COc1ccc(CN2CCC3(CC2)CCN(c2ncccn2)CC3)cc1 | -0.95%
O=C(NCCC(=O)N1CCCC1)c1nn(-c2ccccc2F)cc1O | -59.6%
O=C(C1CCCC1)N1CCC2(CC1)COCCN2CC1CC1 | 0.147%
O=C(c1ccc(C2CCCO2)s1)N1CCS(=O)(=O)CC1 (stereo not given) | -6.97%
CN(C)S(=O)(=O)N1CCC(Oc2ccccn2)CC1 | 10.6%
COc1ccc(C(=O)NCCCn2ccnc2)c(OC)n1 | -22.8%
Cc1c[nH]nc1C1CCN(S(=O)(=O)N(C)C)CC1 | -2.83%
